Screens (PubChem BioAssay)
CtBP-E1A inh – qHTS Assay for Inhibitors of the CtBP/E1A Interaction. CtBP / adenovirus E1A interaction (AlphaScreen). AlphaScreen GST-E1A/His-CtBP binding, 1536-well; stronger effect = lower value. activity change, % (test concentration not listed). 340,000 compounds, 0.49% hits. AID 651724, 2012; in the data active = activity change below about -65%; inconclusive = mostly about -30% to -63%; also: % is scaled to controls: 0 for no effect and ±100 for the full control effect
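Protein mix (5X: 125 nM each GST-E1A, His-CtBP) was incubated with pinned compound 2 h at 37 deg C in dark, in 50 mM Tris pH 8.0 buffer with 300 mM NaCl. Glutathione donor and nickel acceptor beads followed; AlphaScreen signal read after 1 h.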
RORgamma inh – qHTS for inhibitors of ROR gamma transcriptional activity; Nuclear receptor ROR-gamma (Mus musculus), P51450; Drosophila S2 Gal4-RORgamma UAS-luciferase reporter, 20 h; Potency, µM (top dose mostly 53.6 µM), for the others: at the top dose activity change, negative = inhibition, actives largely listed as inhibitors; 310,000 compounds, 5.4% hits; AID 2551, 2010; also: potency is read from the fitted curve at half-maximal effect; % is scaled to controls: 0 for no effect and ±100 for the full control effect; nearly all actives have a fitted effect of over 60% in size
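A Gal4/UAS one-hybrid system in insect cells: metallothionein-promoter Gal4–ROR gamma fusion plus Photinus luciferase reporter. Copper sulfate 700 uM final, 20 hr ambient incubation, luminescent detection after 10 min with reagent.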
p53 reactivator – qHTS assay for re-activators of p53 using a Luc reporter; H1299 p53-A138V BP100-luciferase reporter, luminescence, 24 h; Potency, µM (doses to about 92.2 µM), without a hit: at the top dose activity change, positive = activation, hits mostly activators; 320,000 compounds, 0.063% hits; AID 504706, 2011; also: potency is read from the fitted curve at half-maximal effect; % of control where 0% means no effect; nearly all actives have a fitted effect of over 45% in size
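p53-null H1299 cells stably carrying temperature-sensitive p53-A138V and a BP100-luciferase reporter were pinned with compounds (4-point, 1:5 series) and held 24 hrs at 37 deg C. Luminescence was read 10 min after detection reagent.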
Six1-Eya2 inh – qHTS Assay for Inhibitors of the Six1/Eya2 Interaction; Homeobox protein SIX1 (Homo sapiens) + Protein phosphatase EYA2 (Homo sapiens), …; AlphaScreen GST-Six1/His-Eya2 binding, biochemical; stronger effect = lower value; activity change, % (concentration not given with the values); 360,000 compounds, 0.56% hits; AID 651725, 2012; in the data active = activity change below about -65%; inconclusive = mostly about -30% to -63%; also: % is scaled to controls: 0 for no effect and ±100 for the full control effect
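AlphaScreen luminescence read after one hour at 37 °C in darkness. Pin-transferred compounds met GST-Six1 and His-Eya2 protein (5X stock 250 nM/500 nM) plus glutathione donor and Ni-chelate acceptor beads (5X, 50 ug/mL).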
Gal4-VP16 FLuc – VP16 counterscreen qHTS for inhibitors of ROR gamma transcriptional activity; Drosophila S2 Gal4-VP16 UAS-luciferase, luminescence, 20 h; Potency, µM (highest dose often 53.6 µM), for the others: at the top dose activity, negative = inhibition, actives largely listed as inhibitors; 310,000 compounds, 3.5% hits; AID 2546, 2010;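 also: Gal4-VP16 expression switched on by copper sulfate through the metallothionein promoter; potency is read from the fitted curve at half-maximal effect; % is scaled to controls: 0 for no effect and ±100 for the full control effect; nearly all actives have a fitted effect of over 50% in size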
An asterisk follows results filed as active; u = inconclusive; x = no result given; ! = not confirmed by another sample; [ ] = remark or other dose. The list is not random: actives were taken first. Their share in the collection is about 5.4%. Unless noted, calls follow the shape of the dose curve; as a rule, active = well fitted curve in the direction sought with a large enough effect; inconclusive = small, poorly fitted or top-dose-only effect, or another doubt; inactive = no such curve, though single readings can be large; an effect the other way counts as inactive or inconclusive.

SMILES	CtBP-E1A inh	RORgamma inh	p53 reactivator	Six1-Eya2 inh	Gal4-VP16 FLuc
O=C(O)CNC(=O)[C@@H](CS)Cc1ccccc1	x	-2%[16.9 µM]	x	x	-2%[17 µM]
Cc1nc2ccccc2n1Cc1ccc(Br)cc1	8	x	x	3	x
C=C1c2ccccc2NC(=S)N1Cc1ccc2c(c1)OCO2	x	3.2µM*	-3%	-1	u
O=C(NC1CCCCC1)c1ccc(S(=O)(=O)N2CCCCC2)cc1	1	13%	-17%	14	3%
O=C(N/C(=C\c1cccnc1)C(=O)N1CCC(O)CC1)c1ccccc1	17	-16%	-3%	11	5%
CC1=C(C(=O)OC(C)C)C(c2cccs2)NC(=S)N1 (configuration not stated)	-10	13µM*	-16%	-7	u
O=C(Nc1ccccc1C(=O)NCC1CCCO1)c1ccc(Cl)cc1 (configuration not stated)	1	-20%	3%	2	2%
CC1=C(C(=O)OCc2ccccc2)C(c2ccc([N+](=O)[O-])cc2)NC(=O)N1CCCCCC(=O)O (configuration not stated)	-1	10µM*	-2%	-10	18%
O=S(=O)(c1cccc(NC(=S)N2CCN(c3cccc(Cl)c3)CC2)c1)C(F)F	1	13µM*	9%	-14	u
Cc1cc(-c2n[nH]c(=S)n2-c2ccccc2)nn1C	0	-24%	-7%	-1	-7%
CCC(=O)NC(c1ccco1)c1cc(Cl)c2ccccc2c1O (configuration not stated)	x	x	-5%	x	x
COC(=O)N1C(C2CC2)=Cc2ccccc2C1CC(C)=O (configuration not stated)	x	-14%	x	x	-11%
CC(C)Oc1cc(F)ccc1-c1cc(C(=O)NCC2CCCCC2)[nH]n1	4	x	x	-5	x
COc1ccc(Cl)cc1NC(=S)NC1CCCC1	x	10µM*	-43%	-8	7.1µM*
CCN1C(=NCCc2c[nH]c3ccccc23)N[C@@H](c2ccccc2)C(C(=O)OC)=C1C	x	u	x	x	-2%
CCC(CC)c1nnc(NC(=O)c2cc(-c3ccccc3)nc3ccccc23)s1	9	10µM*	18%	-1	11µM*
O=[N+]([O-])c1ccc(-[n+]2nc(-c3ccccc3)nn2-c2ccccc2)cc1	-92*	-43%	-13%	-82*	u
Clc1ccc(Nc2c3c(nc4ncnn24)CCC3)cc1	x	u	-5%	-6	-17%
O=C(CSC(=S)N1CCN(c2ccccc2)CC1)Nc1nc(-c2ccccc2)c(-c2ccccc2)o1	0	10µM*	7%	14	-7%
CN(CC(=O)Nc1cccc(F)c1)C(=O)c1ccc(COc2ccccc2)cc1	-9	x	-1%	-70*	x
COc1cc2c(cc1OC)CN(CCC(=O)c1ccc(Br)cc1)CC2	-5	11µM*	-19%	-2	u
CCc1ccc(S(=O)(=O)NCC2(N3CCOCC3)CCCCC2)cc1	1	x	1%	1	x
Cc1ccc([N+](=O)[O-])c2cccnc12	-3	-14%	4%	-10	3%
O=C(O)c1ccc(CN2C(=O)c3cccc4c([N+](=O)[O-])ccc(c34)C2=O)cc1	3	u	-15%	3	7.1µM*
O=C(Cc1c(F)cccc1Cl)N1CCN(S(=O)(=O)c2cccc(F)c2)CC1	-3	x	-5%	3	x
COc1cccc(C(C)=C2SC(=S)NC2=O)c1	18	x	x	-4	x
COc1cc(O)c2c(c1)oc(=O)c1c3cc(O)c(O)cc3oc21	x	13µM*!	x	x	u
COC(=O)C1CN(Cc2ccccc2)C(=O)C1=O (configuration not stated)	0	x	x	7	x
O=C(Nc1nccs1)c1ccc(Br)c(S(=O)(=O)N2CCCC2)c1	-11	u	7%	-18	u
